Experimental data published in the antibiotic and cytotoxicity screens of Wong et al. (2023).
Out of some 39,000 compounds screened, about 1,500 (3.8%) were called active. Only a selection was taken, and actives are over-represented in it overall.

Tested on: HSkMC (human skeletal muscle cells)
Test: cytotoxicity call (relative viability < 0.9)
Conditions: 10 µM

Q: With `CON=C1CC2(CC3CC(CC=C(C)CC(C)C=CC=C4COC5C(O)C(C)=CC(C(=O)O3)C45O)O2)OC(C(C)=CC(C)C)C1C` (centres undefined) as the compound, how does the cytotoxicity call read?
A: active

Q: For `COc1ccc(C#Cc2ccc3c(c2)[C@]2(C(=O)N3)[C@H](c3ccccc3OCCO)N3[C@H](c4ccccc4)[C@H](c4ccccc4)OC(=O)[C@H]3[C@@H]2C(=O)NC[C@H](O)c2ccccc2)cc1`, which cytotoxicity call is on record?
A: inactive

Q: Which cytotoxicity call does the source give for `Clc1ccc(C(Cn2ccnc2)OCc2ccsc2Cl)c(Cl)c1` (centres undefined) here?
A: inactive

Q: How did the cytotoxicity call turn out when `CC(C)C[C@H](NC(=O)[C@H](CCc1ccccc1)NC(=O)CN1CCOCC1)C(=O)N[C@@H](Cc1ccccc1)C(=O)N[C@@H](CC(C)C)C(=O)[C@@]1(C)CO1` was run?
A: active

Q: `CC(N)(Cc1ccc(O)c(O)c1)C(=O)O` (centres undefined) [listing 2 of 2 here] was tested. Which cytotoxicity call did it give?
A: inactive

Q: How did the cytotoxicity call turn out when `CC=C(C)C(=O)O[C@H]1[C@H](OC(C)=O)[C@]2(CO)[C@H](O)C[C@]3(C)C(=CC[C@@H]4[C@@]5(C)CC[C@H](O[C@@H]6O[C@H](C(=O)O)[C@@H](O[C@@H]7O[C@H](CO)[C@@H](O)[C@H](O)[C@H]7O)[C@H](O)[C@H]6O[C@@H]6O[C@H](CO)[C@@H](O)[C@H](O)[C@H]6O)[C@](C)(CO)[C@@H]5CC[C@]43C)[C@@H]2CC1(C)C` was run?
A: active

Q: `Cc1c(C)c2ccc(O[C@@H]3O[C@H](CO)[C@H](O)[C@H](O)[C@H]3O)cc2oc1=O` was tested. Which cytotoxicity call did it give?
A: inactive

Q: For `CC(NCCc1ccc(O)cc1)C(O)c1ccc(O)cc1.Cl` (centres undefined), which cytotoxicity call is on record?
A: inactive

Q: Which cytotoxicity call does the source give for `Cn1cc(C(F)(F)F)ccc1=S` here?
A: inactive

Q: Which cytotoxicity call does the source give for `NCC[C@H]1CC[C@H](NC(=O)c2ccccc2F)[C@H](CO)O1` here?
A: inactive

Q: How did the cytotoxicity call turn out when `C[C@@H]1CN([C@@H](C)CO)C(=O)c2cc(NS(=O)(=O)c3ccc(Cl)cc3)ccc2O[C@@H](C)CCCCO[C@H]1CN(C)C(=O)C1CCCCC1` was run?
A: inactive

Q: How did the cytotoxicity call turn out when `O=C(NC1CC1)[C@@H]1c2ccccc2C(=O)N(Cc2cc(C(F)(F)F)cc(C(F)(F)F)c2)[C@H]1c1ccc(CO)cc1` was run?
A: inactive

Q: How did the cytotoxicity call turn out when `C[C@@H]1CCCCO[C@H](CN(C)C(=O)c2ccccc2)[C@H](C)CN([C@H](C)CO)C(=O)c2cc(NC(=O)C3CCCCC3)ccc2O1` was run?
A: inactive

Q: For `C[C@H](CO)N1C[C@H](C)[C@@H](CN(C)Cc2ccc(C(F)(F)F)cc2)OCCCC[C@H](C)Oc2ccc(NC(=O)NC3CCCCC3)cc2C1=O`, which cytotoxicity call is on record?
A: active

Q: `CCCCC[C@H]1C[C@H]1C[C@H]1C[C@H]1CCCCCCCC(=O)O` was tested. Which cytotoxicity call did it give?
A: inactive

Q: With `C[C@@H]1CCCCO[C@H](CN(C)C(=O)Nc2cccc3ccccc23)[C@H](C)CN([C@H](C)CO)C(=O)c2cc(NS(=O)(=O)c3cn(C)cn3)ccc2O1` as the compound, how does the cytotoxicity call read?
A: active

Q: `Cc1ccc(S(=O)(=O)Nc2ccc3c(c2)C(=O)N([C@H](C)CO)C[C@H](C)[C@@H](CN(C)C(=O)NC(C)C)O3)cc1` was tested. Which cytotoxicity call did it give?
A: inactive

Q: `C[C@H]1CN([C@@H](C)CO)C(=O)Cc2cc(NS(=O)(=O)c3ccc(Cl)cc3)ccc2O[C@H]1CN(C)S(=O)(=O)c1cn(C)cn1` was tested. Which cytotoxicity call did it give?
A: inactive

Q: With `Cc1cccc(-n2cc(CN)cn2)c1` as the compound, how does the cytotoxicity call read?
A: inactive

Q: Which cytotoxicity call does the source give for `C[C@H]1CN([C@@H](C)CO)C(=O)Cc2cc(NC(=O)Nc3ccc(C(F)(F)F)cc3)ccc2O[C@H]1CN(C)CC1CCCCC1` here?
A: active

Q: For `C[C@@H]1CN([C@@H](C)CO)C(=O)c2cc(NS(C)(=O)=O)ccc2O[C@@H](C)CCCCO[C@@H]1CN(C)S(=O)(=O)c1cccs1`, which cytotoxicity call is on record?
A: inactive

Q: For `Cc1ccc(S(=O)(=O)Nc2ccc3c(c2)CC(=O)N([C@@H](C)CO)C[C@@H](C)[C@H](CN(C)Cc2ccc(Cl)c(Cl)c2)O3)cc1`, which cytotoxicity call is on record?
A: inactive

Q: `C[C@@H]1CN([C@@H](C)CO)C(=O)c2cccc(NS(=O)(=O)c3ccc(Cl)cc3)c2O[C@H]1CN(C)Cc1ccc(-c2ccccc2)cc1` was tested. Which cytotoxicity call did it give?
A: inactive

Q: How did the cytotoxicity call turn out when `O=C(C[C@H]1C=C[C@H](NC(=O)CN2CCOCC2)[C@@H](CO)O1)NC1CCCCC1` was run?
A: inactive

Q: For `C[C@@H]1CN([C@@H](C)CO)C(=O)Cc2cc(NS(=O)(=O)c3ccc(Cl)cc3)ccc2O[C@H]1CN(C)Cc1ccc(-c2ccccc2)cc1`, which cytotoxicity call is on record?
A: active

Q: For `C=CC[C@@H](CC(=O)N[C@H](CO)Cc1ccccc1)C(=O)N[C@@H](COC(=O)[C@@H](CC=C)NC(=O)OCC1c2ccccc2-c2ccccc21)Cc1c[nH]c2ccccc12`, which cytotoxicity call is on record?
A: active

Q: How did the cytotoxicity call turn out when `C[C@@H](C(=O)N(C)C[C@H]1OCc2ccccc2-c2c(n(C)c3ccccc23)C(=O)N([C@@H](C)CO)C[C@@H]1C)c1ccccc1` was run?
A: inactive

Q: For `C[C@H](CO)N1C[C@H](C)[C@H](CN(C)Cc2ccc(-c3ccccc3)cc2)Oc2ccc(NS(=O)(=O)c3ccccc3)cc2C1=O`, which cytotoxicity call is on record?
A: inactive

Q: How did the cytotoxicity call turn out when `Cc1noc(C)c1S(=O)(=O)Nc1ccc2c(c1)C(=O)N([C@H](C)CO)C[C@H](C)[C@@H](CN(C)S(=O)(=O)c1ccc(F)cc1)O2` was run?
A: inactive

Q: How did the cytotoxicity call turn out when `COc1ccc(CN(C)C[C@@H]2OCCCC[C@H](C)Oc3ccc(NC(=O)Nc4cccc5ccccc45)cc3C(=O)N([C@H](C)CO)C[C@H]2C)cc1` was run?
A: active

Q: Which cytotoxicity call does the source give for `C[C@H](CO)N1C[C@H](C)[C@@H](CN(C)S(=O)(=O)c2cn(C)cn2)Oc2cc(C3=CCCC3)ccc2S1(=O)=O` here?
A: inactive

Q: `CC(C)(C)c1cc(CCC(=O)OCC(COC(=O)CCc2cc(C(C)(C)C)c(O)c(C(C)(C)C)c2)(COC(=O)CCc2cc(C(C)(C)C)c(O)c(C(C)(C)C)c2)COC(=O)CCc2cc(C(C)(C)C)c(O)c(C(C)(C)C)c2)cc(C(C)(C)C)c1O` was tested. Which cytotoxicity call did it give?
A: inactive

Q: Which cytotoxicity call does the source give for `CC(N)(Cc1ccc(O)c(O)c1)C(=O)O` (centres undefined) [listing 1 of 2 here] here?
A: inactive

Q: Which cytotoxicity call does the source give for `C[C@@H]1CN([C@H](C)CO)C(=O)c2cccc(NC(=O)Nc3cccc4ccccc34)c2O[C@H]1CN(C)C(=O)Nc1ccc(C(F)(F)F)cc1` here?
A: inactive

Q: With `CN1C(=O)c2cc(NC(=O)c3ccc(C(F)(F)F)cc3)ccc2OC[C@@H]2O[C@H](CC(=O)NC3Cc4ccccc4C3)CC[C@@H]21` as the compound, how does the cytotoxicity call read?
A: inactive

Q: With `COc1ccccc1C#Cc1ccc2c(c1)O[C@H](CN(C)Cc1ccncc1)[C@H](C)CN([C@H](C)CO)S2(=O)=O` as the compound, how does the cytotoxicity call read?
A: inactive

Q: `CNC(=O)N1CCC(C(N)=O)CC1` was tested. Which cytotoxicity call did it give?
A: inactive

Q: `CN1CCN(C(=O)C[C@@H]2CC[C@H](NC(=O)Cc3ccccn3)[C@@H](CO)O2)CC1` was tested. Which cytotoxicity call did it give?
A: inactive

Q: For `C[C@H]1CN([C@@H](C)CO)C(=O)c2cc(NC(=O)C3CC3)ccc2O[C@H]1CN(C)Cc1ccc2c(c1)OCO2`, which cytotoxicity call is on record?
A: inactive

Q: With `Cc1noc(C)c1S(=O)(=O)Nc1ccc2c(c1)C(=O)N([C@H](C)CO)C[C@H](C)[C@H](CN(C)C(=O)Nc1ccc(C(F)(F)F)cc1)OCCCC[C@H](C)O2` as the compound, how does the cytotoxicity call read?
A: active

Q: Which cytotoxicity call does the source give for `O=C(C[C@H]1CC[C@H]2[C@@H](COC[C@H](O)CN2C(=O)c2cccnc2)O1)NCc1ccc(-c2ccccc2)cc1` here?
A: inactive

Q: Which cytotoxicity call does the source give for `CC(C)NC(=O)N(C)C[C@H]1Oc2ccc(NC(=O)C3CCCCC3)cc2C(=O)N([C@H](C)CO)C[C@H]1C` here?
A: inactive

Q: How did the cytotoxicity call turn out when `C[C@H]1CN([C@@H](C)CO)C(=O)Cc2cc(NC(=O)Cc3cn(C)c4ccccc34)ccc2O[C@H]1CN(C)C(=O)Nc1cccc2ccccc12` was run?
A: inactive

Q: Which cytotoxicity call does the source give for `C[C@H]1CCCCO[C@H](CN(C)Cc2ccncc2)[C@@H](C)CN([C@@H](C)CO)C(=O)c2cc(NC(=O)c3ccccc3)ccc2O1` here?
A: inactive

Q: How did the cytotoxicity call turn out when `C[C@H]1CN([C@@H](C)CO)C(=O)c2cc(NS(=O)(=O)c3ccc(F)cc3)ccc2O[C@H]1CN(C)Cc1ccncc1` was run?
A: inactive

Q: How did the cytotoxicity call turn out when `C=C[C@](C)(O)CC/C=C(\C)C(=O)O[C@@H]1[C@@H](O[C@@](C)(C=C)CC/C=C(\C)C(=O)O[C@H]2C[C@@]3(C(=O)O[C@H]4OC[C@@H](O[C@H]5O[C@@H](CO)[C@@H](O)[C@@H](O[C@H]6O[C@@H](CO)[C@@H](O[C@H]7O[C@@H](CO)[C@@H](O)[C@@H](O)[C@@H]7O)[C@@H](O)[C@@H]6O)[C@@H]5O)[C@@H](O)[C@@H]4O)[C@@H](O)C[C@@]4(C)C(=CC[C@H]5[C@@]6(C)CC[C@@H](O[C@H]7O[C@@H](CO)[C@@H](O[C@H]8O[C@@H](CO)[C@@H](O)[C@@H](O[C@H]9OC[C@@H](O)[C@@H](O)[C@@H]9O)[C@@H]8O)[C@@H](O)[C@@H]7O)C(C)(C)[C@@H]6CC[C@@]54C)[C@@H]3CC2(C)C)OC[C@@H](O)[C@H]1O` was run?
A: active

Q: With `CNCC1CCOCC1` as the compound, how does the cytotoxicity call read?
A: inactive

Q: `O=C(C[C@H]1CC[C@@H]2[C@H](COC[C@H](O)CN2Cc2ccccc2F)O1)N[C@H]1CCN(Cc2ccccc2)C1` was tested. Which cytotoxicity call did it give?
A: inactive

Q: With `C[C@@H]1CN([C@@H](C)CO)S(=O)(=O)c2ccc(C#CCN(C)C)cc2O[C@@H]1CN(C)Cc1ccncc1` as the compound, how does the cytotoxicity call read?
A: inactive

Q: How did the cytotoxicity call turn out when `C[C@@H]1CCCCO[C@@H](CN(C)Cc2ccc(Cl)c(Cl)c2)[C@H](C)CN([C@@H](C)CO)C(=O)c2cc(NC(=O)Cc3ccccc3)ccc2O1` was run?
A: inactive

Q: For `COc1ccc(NC(=O)Nc2ccc3c(c2)C(=O)N([C@H](C)CO)C[C@@H](C)[C@H](CN(C)Cc2ccc(C(F)(F)F)cc2)O3)cc1`, which cytotoxicity call is on record?
A: inactive

Q: Which cytotoxicity call does the source give for `CN1C(=O)NC2(CCNCC2)C1=O` here?
A: inactive

Q: How did the cytotoxicity call turn out when `Cc1noc(C)c1NC(=O)Nc1ccc2c(c1)C(=O)N([C@@H](C)CO)C[C@H](C)[C@H](CN(C)C(=O)NC(C)C)O2` was run?
A: inactive

Q: `C=C(C)C1CCC2(C(=O)O)CCC3(C)C(CCC4C5(C)CCC(O)C(C)(C)C5CCC43C)C12` (centres undefined) was tested. Which cytotoxicity call did it give?
A: inactive

Q: `C[C@@H]1CN([C@H](C)CO)C(=O)c2cc(NC(=O)Nc3ccc4c(c3)OCO4)ccc2O[C@@H]1CN(C)C(=O)Nc1cccc2ccccc12` was tested. Which cytotoxicity call did it give?
A: active

Q: Which cytotoxicity call does the source give for `Nc1nc(F)nc2c1ncn2[C@@H]1O[C@H](CO)[C@@H](O)[C@H]1O` here?
A: active

Q: `CCCC(=O)Nc1ccc2c(c1)C(=O)N(C)C[C@@H](OC)[C@@H](C)CN(Cc1ccc(-c3ccccn3)cc1)[C@@H](C)CO2` was tested. Which cytotoxicity call did it give?
A: inactive

Q: With `CCCCCCCCCCNc1cc(CO)c2cc[nH]c2c1` as the compound, how does the cytotoxicity call read?
A: inactive

Q: With `COc1ccc(CN(C)C[C@H]2Oc3c(NC(=O)C4CCOCC4)cccc3C(=O)N([C@@H](C)CO)C[C@@H]2C)cc1` as the compound, how does the cytotoxicity call read?
A: inactive

Q: Which cytotoxicity call does the source give for `C[C@@H]1CCCCO[C@H](CN(C)Cc2ccc3c(c2)OCO3)[C@H](C)CN([C@@H](C)CO)C(=O)c2cc(NC(=O)Nc3ccc4c(c3)OCO4)ccc2O1` here?
A: active

Q: For `C[C@@H]1CN([C@H](C)CO)C(=O)Cc2cc(NC(=O)CCCCCC(=O)Nc3ccccc3N)ccc2O[C@@H]1CN(C)Cc1ccc(-c2ccccc2)cc1`, which cytotoxicity call is on record?
A: active

Q: With `C[C@H]1CN([C@@H](C)CO)C(=O)c2cccc(NC(=O)CCCCCC(=O)Nc3ccccc3N)c2O[C@H]1CN(C)Cc1ccc(-c2ccccc2)cc1` as the compound, how does the cytotoxicity call read?
A: inactive

Q: Which cytotoxicity call does the source give for `C[C@H]1CN([C@@H](C)CO)C(=O)c2cccc(NC(=O)c3ccc(-c4nccs4)cc3)c2O[C@H]1CN(C)Cc1ccc(Cl)c(Cl)c1` here?
A: inactive

Q: With `Cc1ccc(S(=O)(=O)Nc2ccc3c(c2)C(=O)N([C@H](C)CO)C[C@@H](C)[C@@H](CN(C)Cc2ccc(C(F)(F)F)cc2)OCCCC[C@H](C)O3)cc1` as the compound, how does the cytotoxicity call read?
A: inactive
